Measurements as given in PubChem BioAssay AID1794845 (National Center for Advancing Translational Sciences (NCATS), 2023).
Screen size: about 6,900 compounds; fewer than 10 were called active. Calls come from the whole dose curve; as a rule, active = well fitted curve in the direction sought with a large enough effect; inconclusive = small, poorly fitted or top-dose-only effect, or another doubt; inactive = no such curve, though single readings can be large or run the other way. The list is a sample of the results.

Biological target: Metallo-beta-lactamase type 2 (Klebsiella pneumoniae) (UniProt C7C422)
Test: qHTS to identify inhibitors of the New Delhi Metallo-beta-lactamase (NDM): primary screen against the NCATS Gemini Collection; note: % of control where 0% means no effect
Conditions: NDM-1 enzyme, meropenem hydrolysis, absorbance 300 nm; series mostly up to 38.4 µM; activity % (negative = inhibition): at the top concentration
Text: Assay Submitter (PI): James Inglese Ph.D., Patricia Dranchak Ph.D., Mahesh Aitha Ph.D. Assay Development and Screening Technology Laboratory (ADST) National Center for Advancing Translational Sciences (NCATS), Rockville, MD National Institute of Health (NIH), Bethesda, Maryland The metallo-beta-lactamases (MBL) are a main antibiotic resistance mechanism evolved by bacteria. There is an urgent clinical need for MBL inhibitors to mitigate this growing threat. To support a machine-based learning study, qHTS has been used to experimentally test inhibitors identified by prediction tools.
PROTOCOL TABLE (as described by Inglese et al., 2007) SEQUENCE No. (e.g., 1, 2, 3, etc.); […] (e.g., enzyme, Incubation, Reagent, etc.); VALUE; DESCRIPTION 1; NDM-1; 4 uL of 3 nM enzyme [2 nM final] in 50 mM HEPES (pH 7.0), 1 uM […], 0.01% Tween20; Use BioRaptr to dispense into Aurora black, clear bottom low base 1536-well plates 2; Compounds; 23 nL; Use Pin Tool (Wako) to transfer DMSO control and library compounds in DMSO 3; Incubate; >30 min 4; Reagent; 2 uL of 150 uM meropenem [50 uM final] 5; Incubate; 30 min. 6; Detector; Absorbance at 300 nm (bandwidth = 5 nm, 25 flashes/well) on Tecan Infinity NOTES (numbers refer to sequence above) 1; Column 1 of each plate received assay buffer without enzyme and columns 2-48 received enzyme for a final assay concentration of 2 nM. 2; Control plate contained DMSO in columns 1, 2, 3, and 4. 3; Compound interaction with enzyme. 4; Meropenem substrate was prepared in the same assay buffer as step 1 for a final assay concentration of 50 uM and added to all wells across the assay plates. 5; Substrate interaction with enzyme, plateau phase of kinetics. 6; Default reader settings were applied for absorbance read at 300 nm, bandwidth = 5 nm, 25 flashes/well. References: Inglese J, Shamu CE, Guy RK. 2007. Reporting data from high-throughput screening of small-molecule libraries. Nat Chem Biol. doi:10.1038/nchembio0807-438 Yasgar A, Shinn P, Jadhav A, Auld D, Michael S, Zheng W, Austin CP, Inglese J, Simeonov A. 2008. Compound Management for Quantitative High-Throughput Screening. J Lab Autom 13:79 - 89. doi:10.1016/j.jala.2007.12.004

Sequence of Metallo-beta-lactamase type 2 (Klebsiella pneumoniae) (C7C422 whole entry, looked up): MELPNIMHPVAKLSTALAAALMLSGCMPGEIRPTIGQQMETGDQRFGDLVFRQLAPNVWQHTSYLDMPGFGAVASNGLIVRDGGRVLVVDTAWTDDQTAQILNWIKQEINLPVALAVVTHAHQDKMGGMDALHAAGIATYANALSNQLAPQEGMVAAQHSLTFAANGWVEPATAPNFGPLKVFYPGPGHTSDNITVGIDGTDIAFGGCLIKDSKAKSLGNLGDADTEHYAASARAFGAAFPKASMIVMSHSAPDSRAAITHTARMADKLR

Activity % (negative = inhibition), inactive:
N#Cc1ccccc1-c1cc2c(ccn2Cc2ccncc2)c(N2CCOCC2)n1 0.932% [at 57.5 µM]
COc1cc(CC2(CCC(=O)N3CCC(Oc4cccc(F)c4)CC3)CCC(=O)N2)ccc1F (stereo not drawn) 9.28%
CN1CCN([C@H]2[C@@H]3OC[C@@H](O3)[C@@H](NCc3ccc(-c4ccccc4)cc3)[C@@H]2O)CC1 0.426% [at 57.5 µM]
CC(C)(C)c1nc(C(=O)NCc2cccnc2)n2ccccc12 21.7%
CN1CCN(C(=O)c2cncc(N[C@H]3C[C@@H]4OCC[C@H]34)n2)CC1 3.03%
COc1ccc(C(=O)N2CCC3(CCC3OC)CC2)cn1 (stereo not drawn) 2.44%
CCC1(N2CCN(S(=O)(=O)c3cccs3)CC2)CCN(S(C)(=O)=O)C1 (stereo not drawn) 0.936%
Cn1cc(CN[C@H]2C[C@H]3C(=O)NC[C@@H](CCC(=O)NCc4ccccc4)N3C2)c2ccccc21 1.89%
CCc1nc(-c2c3n(c(=O)n(CC(=O)OC)c2=O)CCCC3)no1 0.26%
O=C(c1n[nH]c2ccccc12)N1CC2CC(C1)[C@H]1CCCC(=O)N1C2 (stereo partly drawn) 17%
COCc1nnc2n1CCC(NC(=O)Cn1nc(C(F)(F)F)cc1C)CC2 (stereo not drawn) -0.452%
Cc1ccc(C(C(=O)O)N2CCC(C(=O)N3CCCC3)CC2)c(C)c1 (stereo not drawn) -7.75%
O=C(NCCCn1ccnn1)c1cccc(S(=O)(=O)N2CCOCC2)c1 12.3%
CC(=O)N1CCC(N2CC[C@H](c3nc4ccccc4s3)C2)CC1 60.4% [at 57.5 µM]
N[C@H]1CN(C(=O)c2cccc(-n3cnnc3)c2)C[C@@H]1c1ccccc1 -3.3%
COCC1CN(Cc2c(C)n[nH]c2C)CC12CCNCC2 (stereo not drawn) -1.59%
COc1ccc(Cn2c3c(c(=O)n2Cc2ccccc2)CCN(C(=O)CCc2cccnc2)C3)cc1 -1.23%
CCn1c(C(=O)OC)c(NC(C)=O)c2cc(NC(C)Cc3ccccc3OC)cnc21 (stereo not drawn) -0.817%
COc1cccc(CN2CC(Oc3ccccc3C(=O)NC3CC3)C2)c1 47%
CN(Cc1cc(C[C@@H]2C[C@H](NC(=O)C(C)(C)C)C2(C)C)no1)c1ccccc1 -0.493% [at 57.5 µM]
Cc1cc2nc3n(c(=O)c2n1CC(=O)NC1CCCCC1)CCCCC3 6.24%
COCCN1CCCCCC(O)c2cc(C(=O)NCc3ccc(F)cc3)ccc21 (stereo not drawn) -7.68%
O=C(CCn1ccn2nc3c(c2c1=O)CCCC3)N1CCSCC1 5.47%
CCN(C1CCOCC1)C1CN(C(=O)c2ccccn2)C1 5.74%
CN1CC[C@H]2CN(C(=O)c3scc4c3OCCO4)C[C@@]2(C(=O)O)C1 41.3%
Cc1cc(C(=O)N2CC[C@H](NS(=O)(=O)c3cn(C)cn3)C[C@H]2C(=O)N[C@H](Cc2c[nH]c3ccccc23)C(N)=O)n(C)n1 4.3%
Cc1cccc(C(=O)N2CCCCCCN(C)C(=O)[C@@H]3CCC[C@@H]32)c1 16.9%
CCN(CC)C(=O)[C@@H]1C[C@@H](NC(=O)c2ccn(CC)c(=O)c2)CN1C(C)=O 25%
COC[C@@H]1CN(C(=O)Cc2c(C)noc2C)C[C@H]1c1ccccn1 -1.66%
O=C(NC1CCN(c2ccnc3ccnn23)C1)c1cc(F)ccc1Br (stereo not drawn) 5.28%
COCC(=O)N[C@H]1C[C@@H](CO)N(Cc2scnc2C)C1 1.25%
COc1ccc2cc(C3CN(C(=O)CNC(=O)C(C)C)CCO3)ccc2c1 (stereo not drawn) -1.68%
COc1ccc(C(=O)Nc2ccc3c(c2)CN(CCc2ccccc2)C(=O)C(C)O3)cc1OC (stereo not drawn) 22.1%
COc1ccc(-c2cn(C)c(=O)n3cc(CN4CCNC(=O)C4)nc23)cn1 -6.58% [at 57.5 µM]
CCCC(C)N1CC2(CCN(C(=O)c3cnn4c3CCCC4)CC2)OC1=O (stereo not drawn) 2.01%
CCCN1CC2(CCN(Cc3nc(CCOC)no3)CC2)CC1C(=O)O (stereo not drawn) 11.1%
O=C(Cc1ccsc1)Nc1ccc2c(N3CCCC3)ncnc2c1 1.1%
CN(C)Cc1nnc(C2CC(NC(=O)Cc3noc4ccccc34)C2)n1C (stereo not drawn) 3.59%
O=C1NC2(CCN(Cc3ccccc3C(F)(F)F)C2)COc2ccccc21 (stereo not drawn) 13.6%
CN(C)C[C@@H]1CN(Cc2ccncc2)C[C@H]1NC(=O)Cc1ccsc1 -3%
COCc1ncc(C)n1C1CCCN(C(=O)CCCc2ccccc2)C1 (stereo not drawn) -0.663%
O=C(CC1CCCC1)N1CCCC(c2nn[nH]n2)C1 (stereo not drawn) -0.11%
O=C1c2ccccc2CN1C1CCN(Cc2cccc3ccccc23)CC1 -1.67%
COc1ccc(-c2ccccc2NC(=O)C2CCCN(CC=C(C)C)C2)cc1 (stereo not drawn) 3.28%
O=C1NCCOCCN(S(=O)(=O)c2ccc3c(c2)CCC3)[C@@H]2CCCC[C@H]12 18.1%
CC(=O)c1cc(C(=O)NCc2c(C)ncc3c2CCNC3)[nH]n1 1.33%
COc1ccc(C(=O)N2CCC([C@@H]3CNC[C@H]3CO)CC2)cc1 -3.89%
CNC(=O)[C@@H](C1CC1)N1CCC[C@H]1C(=O)NCc1cccnc1 24.8% [at 57.5 µM]
COC(=O)NCC(=O)N1CC[C@@H]2[C@@H](CCC(=O)N2CCc2ccccc2)C1 -4.62%
CCn1c(CN2CCN(c3nc4ccccc4s3)CC2)nnc1C1CC(N)C1 (stereo not drawn) -5.98%
CCn1cc(S(=O)(=O)NCC2Cn3cccc3C(=O)N2C)cn1 (stereo not drawn) -1.08%
COc1ccc(CN2CCCC3(Cc4ccccc4CNC3=O)C2)c(OC)n1 (stereo not drawn) 11.1%
Cc1cc(C)n(CCc2c(-c3ccccc3)ncn2C(C)CCCC(C)(C)O)n1 (stereo not drawn) -2.56%
CCc1nc(-c2c3n(c(=O)n(CC(=O)NC4CCCC4)c2=O)CCCCC3)no1 -0.651%
CC(C)Cc1cc(CN2CCC(CO)(CN3CCCC3)CC2)[nH]n1 6.63%
OC1(CN2CCC(c3nc(-c4ccccc4)no3)CC2)CNCCOC1 (stereo not drawn) 1.84%
CCN1CC2(CCN(Cc3nc(COC)no3)CC2)CC(c2ccccc2)C1=O (stereo not drawn) 16.1%
Cc1noc(C)c1CCCNC(=O)c1ccc(NC[C@H]2C[C@H]3C=C[C@H]2C32CC2)nc1 16.1%
CN(C)c1cccc(C(=O)NC2CCN(c3cc(-c4cccs4)[nH]n3)C2)c1 (stereo not drawn) -5.08%
COc1ccccc1-c1ccc(CN2CCCC(c3nc4ccc(C)cc4c(=O)[nH]3)C2)cc1 (stereo not drawn) 2.11%
C[S+](=O)([O-])N1CCC(Cn2ccc3c(N4CCOCC4)nc(-c4cccc5[nH]ncc45)cc32)CC1 33.7%
O=C(c1ccccn1)N1CCCC2(CNc3ccccc3[S+](=O)([O-])N2)C1 (stereo not drawn) 27.6%
CN1CCCC(CN(C)C(=O)c2cc(-c3cnn(CCO)c3)nc3ccccc23)C1 (stereo not drawn) 0.511%
Cc1cnc(C2CC2)n1C1CCCN(C(=O)c2ccoc2)C1 (stereo not drawn) 1.2%
COc1ccc(C(=O)N2CCC3(CC2)OCC(C(=O)NC2CC2)N3C(=O)c2cccc(C)c2)cc1 (stereo not drawn) 15.3%
Cc1ccsc1CN1CCc2nc(N3CCOCC3)[nH]c(=O)c2CC1 5.27%
O=C1NC2(CCCN(Cc3cncs3)C2)COc2ccccc21 (stereo not drawn) -0.209%
CCS(=O)(=O)Nc1ccc(C)n(CC(=O)NC2CCCCC2)c1=O 7.41%
